Screens as filed in PubChem.
Sampled rows, rich in hits. Any-hit rate of the full collection: about 2.4%.
PP5 inh – inhibitors of human protein phosphatase 5 (PP5). P53041. actives 0.18% (n = 320,000). inhibition, % at 6.7 µM. purified PP5c, OMFP substrate fluorescence;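 active means inhibition above the campaign's mean inhibition across all tested compounds plus 3 SD, cut at about 9.5% in these data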
NadD block – NadD (S. aureus) enzyme inhibition; purified NadD enzyme, colorimetric absorbance read-out; AID 602399; actives 0.78% (n = 360,000); inhibition, % at 20 µM; in the data active means inhibition above about 26%
Rpn11 block – blocks the human proteasome subunit Rpn11. O00487. human 26S proteasome, Ub4-pepOG fluorescence polarization; 20S core pre-blocked with epoxomicin. inhibition, % at 20 µM. actives 0.59% (n = 360,000). AID 588493;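 active means inhibition at 20 µM, scaled to each plate's controls, above about 33%, limit read from the data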
Target sequence (O00487 whole entry, looked up): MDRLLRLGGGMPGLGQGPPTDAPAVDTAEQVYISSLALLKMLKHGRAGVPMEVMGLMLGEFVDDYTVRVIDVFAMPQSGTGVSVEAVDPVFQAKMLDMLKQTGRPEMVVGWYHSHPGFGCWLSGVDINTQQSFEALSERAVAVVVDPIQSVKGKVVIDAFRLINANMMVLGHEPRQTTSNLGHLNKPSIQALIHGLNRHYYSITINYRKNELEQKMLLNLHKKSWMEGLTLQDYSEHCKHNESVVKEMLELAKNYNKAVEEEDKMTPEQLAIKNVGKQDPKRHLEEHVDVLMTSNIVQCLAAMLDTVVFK
PP1 inh – PP1-alpha (human) inhibition in PP5 counter-screen; P62136; AID 2235; inhibition, % at 6.7 µM; actives 0.9% (n = 320,000); purified PP1alpha, OMFP fluorescence;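 active means inhibition above the mean inhibition of all tested compounds plus 3 SD, computed separately for each screening campaign, cut at about 15% in these data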
PREPL inh – inhibits the human prolyl oligopeptidase-like enzyme; Q4J6C6; recombinant PREPL, fluorescence polarization activity-based probe; inhibition, % at 5.96 µM; actives 0.68% (n = 320,000); in the data active means inhibition above about 43%
PP5 conf – confirmation of human PP5 phosphatase inhibitors | shares compounds with PP5 inh | Purified PP5, fluorogenic phosphatase substrate, fluorescence | inhibition, % at 6.7 µM | actives 22% (n = 460); in the data active means inhibition above about 9.5%
PP1 inh counter – PP1 phosphatase inhibition, counter-screen for PP5 inhibitors; actives 4% (n = 460); shares compounds with PP5 inh; PP1 enzyme, fluorescent phosphatase substrate; inhibition, % at 6.7 µM; in the data active means inhibition above about 16%
Of the large screens only hits and unclear results are named; the others gave an inactive call (follow-up assays come after a bar, where shown).

O=C(CN1C(=O)c2ccccc2C1=O)Nc1cccc(S(=O)(=O)Nc2ccccc2Cl)c1	PP5 inh 12 | PP5 conf inactive | PP1 inh counter inactive
COc1cc(/C=C(\C#N)C(=O)Nc2cccc(C(=O)O)c2)ccc1OCc1ccc(C)cc1	none
CCCOC(=O)c1ccc(Oc2c(-c3ccc(O)cc3O)n[nH]c2C)cc1	PP5 inh 16 | PP5 conf inactive | PP1 inh counter inactive
Cc1ccc(S(=O)(=O)N2C[C@H]3[C@H]4C(=O)N(Cc5ccccc5)C(=O)[C@H]4CC(=O)[C@H]3[C@@H]2c2ccccc2)cc1	none (no result: PP5 inh, PP1 inh, PREPL inh)
CC(C)CC1C(=O)N(Cc2cn(CCC3OCCCO3)nn2)CCS(=O)(=O)N1Cc1ccc(-c2ccc(Cl)c(Cl)c2)cc1 (centres undefined)	none (no result: PP5 inh, PP1 inh, PREPL inh)
O=C(N/N=C/c1cccnc1)c1cc(-c2ccc(Cl)cc2)nc2ccccc12	none
O=C(O)c1cc(N/N=C/c2ccncc2)ccc1Cl	PP5 inh 11 | PP5 conf inactive | PP1 inh counter inactive
CCOc1ccc(S(=O)(=O)N2CCN(C(=O)CN3C(=O)NC(C)(C)C3=O)CC2)cc1	none
COc1ccc2nc(SCC(=O)N(C)CC(=O)Nc3ccc(F)cc3)[nH]c2c1	none
CN(C)c1cc(N/N=C\c2ccccc2)nc(N(C)C)n1	PP5 inh 16 | PP5 conf 38 | PP1 inh counter inactive
O=C(N/N=C/c1coc2ccccc2c1=O)c1ccncc1	none (no result: PP5 inh, PP1 inh, PREPL inh)
CCOC(=O)C1=C(c2ccccc2)Nc2ncnn2C1c1ccc(C(=O)O)cc1 (centres undefined)	none
CCCc1ccc(Oc2cn[nH]c2-c2ccc(O)cc2O)cc1	PP5 inh 10.0 | PP5 conf inactive | PP1 inh counter inactive
CCCSc1nsc(NC(=O)Nc2ccc(F)cc2F)n1	PP5 inh 10 | PP5 conf inactive | PP1 inh counter inactive
CCOC(=O)c1c(NC(=O)C2C3CCC(O3)C2C(=O)O)sc2c1CCC(CC)C2 (centres undefined)	PP5 inh 14 | PP5 conf inactive | PP1 inh counter inactive
C=CS(=O)(=O)c1c2cc(OC)ccc2nc2ccc(OC)cc12	none (no result: PP5 inh, PP1 inh, PREPL inh)
CC(NCC(=O)Nc1ccccc1C(=O)NC1CC1)c1ccc(S(C)(=O)=O)cc1 (centres undefined)	none
CCOc1ccc(N(CC(=O)Nc2c(C)cc(C)cc2C)C2=NC3CS(=O)(=O)CC3S2)cc1 (centres undefined)	none (no result: PP5 inh, PP1 inh, PREPL inh)
COC(=O)CCC(=O)OC1(C)C(=O)C=C2C=C(C3CC3)N(C3CC3)C=C2C1=O (centres undefined)	PP5 inh 15 | PP5 conf 43 | PP1 inh counter 18
N#Cc1c(-c2ccccc2)nc(SCC(=O)N(c2ccccc2)c2ccccc2)[nH]c1=O	none
COc1ccc(/C=N/Nc2cc(N(C)C)nc(N(C)C)n2)cc1	PP5 inh 14 | PP5 conf 43 | PP1 inh counter inactive
CN1CCC(NC(=O)Nc2cccc(C(F)(F)F)c2)CC1	none
COc1ccc(C(=O)/C(C#N)=N/Nc2cccc([N+](=O)[O-])c2)cc1	none (no result: PP5 inh, PP1 inh, PREPL inh)
COc1cc(C(=O)NC2CC(C)CC(C)(C)C2)cc(OC)c1OC (centres undefined)	none (no result: PP5 inh, PP1 inh, PREPL inh)
CCN(CC)CCN(C(=O)c1ccc(S(=O)(=O)N(C)C2CCCCC2)cc1)c1nc2c(C)cccc2s1	none
CCN(CC)S(=O)(=O)c1cc(C(=O)Nc2nncs2)c(Cl)cc1Cl	PP5 inh 11 | PP5 conf inactive | PP1 inh counter inactive
O=C(Nc1ccc(Br)cc1)c1ccc(N2C(=O)C3CCCCC3C2=O)cc1 (centres undefined)	none
CN1CCN(S(=O)(=O)c2cccc(C(=O)Oc3cccc(Br)c3)c2)CC1	none
O=[N+]([O-])c1cc(Cc2ccccc2)cc(C=Nc2ccc(N3CCOCC3)cc2)c1O	none
Cc1ccc(C(=O)NC2(O)C(=O)c3ccccc3C2=O)cc1C	PP5 inh 15 | PP5 conf 41 | PP1 inh counter inactive
CC1(c2ccc3ccccc3c2)NC(=O)N(CC(=O)N2CCN(Cc3ccc(C#N)cc3)CC2)C1=O (centres undefined)	none (no result: PP5 inh, PP1 inh, PREPL inh)
CN(C)c1nc(SCCOC(=O)COc2ccc(Cl)cc2Cl)nc(N(C)C)n1	PP5 inh 11 | PP5 conf inactive | PP1 inh counter inactive
Cc1ccc(CNC(=O)c2ccc(C#CC(C)(C)O)s2)cc1	PP5 inh 9.6 | PP5 conf inactive | PP1 inh counter inactive
O=c1[nH][nH]c(C(F)(F)F)c1C=Nc1ccccc1	none
